Screens as filed in PubChem BioAssay.
KDM5B inh: inhibitors of human KDM5B histone demethylase. Q9UGL1. KDM5B demethylase, FDH-coupled NADH fluorescence (FDH is formaldehyde dehydrogenase). Potency, µM (titrated, usually from 57.7 µM), usual class: inhibitors. 220,000 compounds, 2.6% hits; active means well fitted inhibition curve with a large enough effect; further: nearly all actives have a fitted effect of over 70% in size
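Coupled FDH/NAD⁺ fluorescence readout. KDM5BΔAP 200 nM final; compound titration, 10 min RT preincubation; substrate mix 12.5 µM H3K4me3, 25 µM 2-OG, 50 µM Fe(II), 100 µM ascorbate, 0.25 mM NAD⁺, 0.25 U/mL FDH; ΔRFU over 30 min.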
Each line names hits and unclear results; the compound was inactive in the other large screens. This is one part of a sample in which hits are shown more often than they occur.

CCc1ccccc1OCC(=O)c1ccc2c(c1)N(CCCC(=O)NCCOC)C(=O)CO2	none
Cc1cc(OCCn2cc(C(=O)C(F)(F)F)c3ccccc32)ccc1Cl	none
c1cc(Cn2ccc3c(N4CCOCC4)nc(-c4cncnc4)cc32)ccn1	none
O=C1Cc2c(-c3cccc(CO)c3)n[nH]c2CN1c1ccccc1	none
Cc1cccc2c(C=O)c(C(C)(C)C)[nH]c12	none
Fc1ccc2c(c1)nc1n2[C@@H](CNCc2c[nH]c3ccccc23)COC1	none
COc1cccc(-c2nc(N3CCOCC3)cc3c2CN(Cc2ccccc2)C3=O)c1OC	KDM5B inh 32µM
COc1cc2c(cc1OC)C(C[C@H]1CN(C(=O)Nc3ccc(F)cc3)CC[C@H]1CC(=O)O)=NCC2	KDM5B inh 28µM
Cc1noc(C)c1S(=O)(=O)N1CCCC(Cc2noc(-c3cccnc3)n2)C1 (stereo unspecified)	none
O=C1c2cnc(-c3ccccc3OCc3ccccc3)nc2OCCN1CC1CC1	KDM5B inh 32µM
COc1ccc(C(=O)N2CCc3c(sc4ncnc(N)c34)C2)cc1OC	none
Cc1oc(-c2ccccc2)nc1CC(=O)Nc1ccc(F)cc1Cl	none
COc1ccc(C(=O)Oc2ccccc2C(C)C)cc1Br	none
CCN1C(=O)N/C(=C/c2cn(C(C)C)c3ccccc23)C1=O	none
Cc1ccc(-c2cc(C(=O)Oc3ccc(Br)cc3)no2)cc1	none
CCOC(=O)C1CCN(C(=O)c2cn3ccnc(-c4ccc(OC)cc4)c3n2)CC1	KDM5B inh 25µM
CS(=O)(=O)N(CC(=O)Nc1ccc(S(=O)(=O)N2CCCCCC2)cc1)c1ccc(F)cc1	none
CC1(C)CCCC(C)(C#CCN2CCC(Cc3ccccc3)CC2)O1 (stereo unspecified)	none
CN(Cc1ccccc1)C(=O)[C@@H]1Cc2nc[nH]c2CN1C	none
CCC1CCc2c(sc(NC(=O)C(C)C)c2C#N)C1 (stereo unspecified)	none
CN1CCC(Cn2ccc3c(N4CCOCC4)nc(-c4cccc(N5CCOCC5)c4)cc32)CC1	none
C[C@]1(CO)C2CC[C@@H](O)[C@@H](CC(=O)NCc3cccs3)[C@]2(C)CC[C@H]1OC(=O)Nc1cccc(F)c1 (stereo partly specified)	none
O=c1cc(N2CCOCC2)oc2c(-c3ccc(F)cc3)nccc12	KDM5B inh 35µM
COc1ccc(NC(=O)N2CCCC3(C2)Nc2cccnc2NC3=NC2CCCC2)c(C)c1 (stereo unspecified)	KDM5B inh 25.1µM
COc1cccc(CNC(=O)C(c2ccccc2)c2ccccc2)c1	none
COc1ccc(C(=O)Nc2ccc(-c3noc([C@@H]4CCCN4Cc4ccc(C(F)(F)F)cc4)n3)cn2)cc1	KDM5B inh 28.2µM
Cc1c(Cl)cccc1NC(=O)CCN=C1NS(=O)(=O)c2ccccc21	none
Cc1c(C(=O)N2CCC3(CCCN(C)C3=O)C2)n(C)c2ccc(F)cc12 (stereo unspecified)	none
O=C(Nc1nccs1)c1ccc2c(c1)OCCN(CCC(F)(F)F)C2	none
Cc1ccc(-c2cnc(CCC(=O)NCCN3CCOCC3)o2)cc1C	none
Cc1cc(C)cc(-c2[nH]nc3ncc(-c4ccsc4)nc23)c1	KDM5B inh 28µM
O=S1(=O)C=CC2ON=C(c3c(Cl)cccc3Cl)C21 (stereo unspecified)	none
CC(C)OCCCNc1ncnc2c1CN(C1CCCNCC1)C(=O)CN2C (stereo unspecified)	none
CCCOc1ccc(/C=C(/C#N)c2nc3ccccc3[nH]2)cc1OCC	none
Cc1ccc2c(C)c(CCC(=O)N(C)c3ccccc3)c(=O)oc2c1	none
O=C([C@@H]1C[C@H](Oc2ccccc2)CN1C(=O)C1CCC1)N1CCCC1	none
COCCn1ccnc1C1CCN(C(=O)c2ccc3n[nH]nc3c2)CC1	none
Cc1ccc(C(=O)OCC(=O)N(C)c2ccccc2)cc1F	none
CCCOc1ccccc1NC(=O)Cc1nn(C)c(=O)c2ccccc12	none
Cc1cn2nc(C(=O)NCc3ccccc3F)cc2c(N(C)Cc2ccccc2)n1	KDM5B inh 14µM
CCCNC(=O)N(C1CCOCC1)C1CCN(Cc2cccnc2)CC1	none
Cc1nc2ncccn2c1C(=O)N1CCC2(CCCN(C)C2=O)C1 (stereo unspecified)	KDM5B inh 28µM
O=C(c1ccc(Cl)cc1)N1CCCC(c2nn(-c3ccc(F)cc3)c(=O)[nH]2)C1 (stereo unspecified)	none
Cc1cc(C(=O)N[C@@H]2CN(Cc3cccnc3)C[C@H]2CN(C)C)no1	none
O=C(NCc1cccnc1)c1nc(-c2ccc(Cl)nc2)c2ccccn12	KDM5B inh 89µM
Cc1[nH]cnc1CN1CCc2nc(C(=O)Nc3cccc(C(F)(F)F)c3)oc2CC1	none
CS(=O)(=O)N1CCC(Cc2ccc(C(=O)NCCN3CCOCC3)cc2)CC1	none
Cc1ccc(Cl)cc1S(=O)(=O)N(C)Cc1nc2ccccc2[nH]1	none
CN1/C(=C/C(=O)C(F)(F)C(F)(F)C(F)(F)F)Sc2ccccc21	none
COCC1CN(C)CC12CCN(S(=O)(=O)c1cc(F)cc(F)c1)CC2 (stereo unspecified)	none
Cc1noc2c(N3CCOCC3)cc(-c3cccs3)nc12	none
C[S+](=O)([O-])N1CCC(Cn2ccc3c(N4CCOCC4)nc(-c4cccc5[nH]ncc45)cc32)CC1	KDM5B inh 12.6µM
